From PubChem
An excerpt weighted towards active compounds, which were near 14% of everything screened.
Giardia FBPA inh = blocks Giardia fructose-bisphosphate aldolase activity | 290,000 tested, 0.71% active | A8B2U2 | purified Giardia FBPA | Potency, µM (series often up to 59.6 µM), for the others: at the highest dose activity, negative = inhibition, most hits filed as inhibitors | AID 2451; active = well fitted curve in the direction sought with a large enough effect; inconclusive = small, poorly fitted or top-dose-only effect, or another doubt; inactive = no such curve, though single readings can be large; an effect the other way counts as inactive or inconclusive; also: potency is read from the fitted curve at half-maximal effect; % is scaled to controls: 0 for no effect and ±100 for the full control effect; nearly all actives have a fitted effect of over 55% in size
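40 nM FBPA preincubated 10 min at RT with compound (up to 57.5 uM final), then substrate plus GAPDH/TPI/NAD/arsenate coupling and diaphorase/resazurin added. Fluorescence read after 20 min at RT, 525/598 nm.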
Shiga inhibitor = Shiga toxin inhibition. Vero cells, Shiga toxin protein synthesis inhibition reporter. inhibition, % at 38.7 µM. 290,000 tested, 9.2% active. AID 2315; in the data active = inhibition mostly above about 28%, no sharp cut-off; inactive = mostly below about 43%; also: 0% is about no effect
NS1 inh = inhibitors of influenza NS1 protein function; Potency, µM (highest dose often 46.1 µM), without a hit: top-dose activity, positive = more growth; 270,000 tested, 0.4% active; also: potency is read from the fitted curve at half-maximal effect; actives are rising curves; nearly all actives have a fitted effect of over 50% in size
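A cell-based growth assay was used: compounds that relieve NS1-induced slow growth of budding yeast raise OD600. Assay medium was yeast nitrogen base with ammonium sulphate and -URA supplement, pH 6.0, with 2% galactose.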
CHX counter = counter-screen hit for Shiga toxin inhibitors, cycloheximide; cell reporter, cycloheximide protein synthesis inhibition counterscreen; 300,000 tested, 12% active; max response, %; in the data active = max response mostly above about 13%, no sharp cut-off; inactive = mostly below about 14%; also: read at 38.3 µM for the half of the compounds with a filed dose; 0% is about no effect
LmPK inh = inhibitors of Leishmania mexicana pyruvate kinase | Q27686 | purified LmPK, Kinase-Glo ATP luminescence, 1 h | Potency, µM (titrated, usually from 57.5 µM), for the others: at the highest dose activity change, negative = inhibition, most hits filed as inhibitors | 290,000 tested, 0.37% active | AID 1721; active = well fitted curve in the direction sought with a large enough effect; inconclusive = small, poorly fitted or top-dose-only effect, or another doubt; inactive = no such curve, though single readings can be large; an effect the other way counts as inactive or inconclusive; also: potency is read from the fitted curve at half-maximal effect; % is scaled to controls: 0 for no effect and ±100 for the full control effect
Target sequence (Q27686 whole entry, looked up): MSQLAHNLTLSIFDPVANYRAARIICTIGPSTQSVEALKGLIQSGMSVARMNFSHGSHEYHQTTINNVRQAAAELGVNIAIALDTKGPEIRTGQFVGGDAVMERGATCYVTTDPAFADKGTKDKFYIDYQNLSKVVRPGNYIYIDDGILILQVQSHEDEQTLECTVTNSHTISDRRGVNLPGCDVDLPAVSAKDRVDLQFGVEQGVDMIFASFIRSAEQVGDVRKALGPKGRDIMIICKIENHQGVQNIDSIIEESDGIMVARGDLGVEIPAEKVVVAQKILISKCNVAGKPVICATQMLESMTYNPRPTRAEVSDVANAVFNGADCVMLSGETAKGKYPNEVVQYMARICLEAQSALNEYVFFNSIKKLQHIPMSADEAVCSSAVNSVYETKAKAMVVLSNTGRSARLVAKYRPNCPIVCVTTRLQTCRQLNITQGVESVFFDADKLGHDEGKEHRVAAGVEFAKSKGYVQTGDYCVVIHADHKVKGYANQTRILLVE
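ATP generated from ADP (0.1 mM) and PEP (0.5 mM) by 0.1 nM LmPK over 1 h at room temperature (pH 7.2 imidazole buffer) was detected by coupled luciferase luminescence. Values were normalized to uninhibited and no-enzyme wells.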
Flu NS1 inh = influenza NS1 function inhibition validation | shares compounds with NS1 inh | influenza NS1 function cell assay, 15-point titration | activity change, negative = inhibition, % at 32.9 µM | 1,400 tested, under 10 active; also: 0% is about no effect
PR8 titer = influenza virus titer reduction, NS1 project. shares compounds with NS1 inh. MDCK infected influenza A/PR/8/34, virus titer TCID50; active compounds read low. virus titer (log TCID50), log10 TCID50 at 5 µM. 95 tested, 30% active; call rule not given here
* marks the source's active call; other numbers are inactive results. Unless noted, calls follow the shape of the full dose curve.

How did O=S1(=O)C2CC3C=CC2(CN1Cc1cccc(F)c1)O3 (centres undefined) do in these assays?
Giardia FBPA inh: 8.4%; Shiga inhibitor: 17.7; CHX counter: 5.4

How did Cn1ccnc1-c1nc2ccccc2[nH]c1=O do in these assays?
Giardia FBPA inh: -5.9%; Shiga inhibitor: -3.5; NS1 inh: -9.0%; CHX counter: -1.8; LmPK inh: -1.3%

How did Cn1c(N)c(C(=O)COC(=O)c2cc(C3CC3)nc3ccccc23)c(=O)n(Cc2ccccc2)c1=O do in these assays?
Giardia FBPA inh: -16.6%; Shiga inhibitor: -20.5; NS1 inh: 11.2µM*; CHX counter: -3.9; LmPK inh: -0.5%; Flu NS1 inh: 9.9

How did COc1ccc(/C=N/NC(=O)CCc2c(C)n[nH]c2C)cc1OC do in these assays?
Giardia FBPA inh: 3.0%; Shiga inhibitor: 20.0; NS1 inh: 5.62µM*; CHX counter: 1.1; LmPK inh: 7.8%; Flu NS1 inh: 18.7

How did COc1ccc(NS(=O)(=O)c2ccc3c(c2)NC(=O)CO3)c(OC)c1 do in these assays?
Shiga inhibitor: -5.9; NS1 inh: 4.2%; CHX counter: 11.3; LmPK inh: 1.3%

What do the screens show for `CC1(C)CC2CC(C)(CN2S(=O)(=O)c2ccc(C(=O)Nc3cccc(S(=O)(=O)N4CCOCC4)c3)cc2)C1` (centres undefined)?
Giardia FBPA inh: -5.2%; Shiga inhibitor: -7.3; NS1 inh: 12.6µM*; CHX counter: 2.6; LmPK inh: 9.6%; Flu NS1 inh: 14.2

Results for CCc1ccc(NC(=O)CNC(=O)c2cn(-c3ccccc3OC)c(=O)c3ccccc23)cc1 ?
Giardia FBPA inh: -9.1%; Shiga inhibitor: 14.6; NS1 inh: 11.2µM*; CHX counter: 49.3; LmPK inh: 10.2%; Flu NS1 inh: 29.6; PR8 titer: 8.5

Results for CC(C)(C)OC(=O)[C@H](Cc1ccccc1)NC(=O)c1nc[nH]c1C(=O)NCC(=O)OCc1ccccc1 ?
Giardia FBPA inh: -23.8%; Shiga inhibitor: 7.6; NS1 inh: 11.2µM*; CHX counter: -2.1; LmPK inh: 1.1%; Flu NS1 inh: -22.8

Results for O=C(C[n+]1cc2ccccc2c2ccccc21)c1ccccc1 ?
Giardia FBPA inh: -0.1%; Shiga inhibitor: -11.9; NS1 inh: inconclusive; CHX counter: 9.8; LmPK inh: 1.9%; Flu NS1 inh: 3.7

Results for CCc1cc(=O)oc2cc(C)cc(OCC(=O)N[C@@H](CSCc3ccccc3)C(=O)O)c12 ?
Giardia FBPA inh: 22.0%; Shiga inhibitor: 18.9; NS1 inh: 10µM*; CHX counter: -2.1; LmPK inh: -12.1%; Flu NS1 inh: 24.9; PR8 titer: 7.33*

Results for COc1ccc(NC(=O)N2CC3(CCN(S(=O)(=O)c4ccccc4)CC3)C2)cc1 ?
Giardia FBPA inh: -6.2%

What do the screens show for `COc1cccc(C(=O)N2CCC(C(=O)N3CCN(C)CC3)CC2)c1`?
Giardia FBPA inh: -2.5%; Shiga inhibitor: -7.0; NS1 inh: -1.1%; CHX counter: -8.5; LmPK inh: 0.9%

What do the screens show for `CC(C)C[C@H](NC(=O)c1nc[nH]c1C(=O)NCc1ccc(CNC(=O)OC(C)(C)C)cc1)C(=O)OC(C)(C)C`?
Giardia FBPA inh: -1.6%; Shiga inhibitor: -2.9; NS1 inh: 8.91µM*; CHX counter: -3.2; LmPK inh: 0.4%; Flu NS1 inh: 2.4

What do the screens show for `COc1ccc(C2=Nc3cccc4cccc(c34)N2)cc1`?
Giardia FBPA inh: 0.7%; Shiga inhibitor: 18.5; NS1 inh: 3.55µM*; CHX counter: 4.7; LmPK inh: 7.4%; Flu NS1 inh: -3.8

How did Cc1ccc(C)c(S(=O)(=O)N2CCN(C(=O)CCNS(=O)(=O)c3ccccc3)CC2)c1 do in these assays?
Giardia FBPA inh: -11.7%; Shiga inhibitor: -2.9; NS1 inh: -4.2%; CHX counter: -2.4; LmPK inh: 6.0%

What do the screens show for `COc1ccccc1CN1CCC2(CC1)CCN(C(=O)c1c(C)noc1C)CC2`?
Giardia FBPA inh: 4.2%

Results for Cn1ccc(C(=O)OCC(=O)Nc2cccc3ccccc23)n1 ?
Giardia FBPA inh: 0.6%; Shiga inhibitor: 3.9; CHX counter: -3.9; LmPK inh: 5.7%

Results for CCc1nnc(NC(=O)C2CCCN2C(=O)Nc2ccccc2)s1 (centres undefined) ?
Giardia FBPA inh: 1.0%; Shiga inhibitor: 9.6; NS1 inh: 3.0%; CHX counter: 5.3; LmPK inh: -1.3%

What do the screens show for `CC1Oc2ccccc2N(CC(=O)N2CCCCC2)C1=O` (centres undefined)?
Giardia FBPA inh: 9.4%; Shiga inhibitor: -5.3; NS1 inh: 10µM*; CHX counter: -4.8; LmPK inh: -4.2%; Flu NS1 inh: 8.6

What do the screens show for `Nc1nonc1-n1nnc(C(=O)N/N=C/c2ccco2)c1CSc1ccccc1`?
Giardia FBPA inh: 8.2%; Shiga inhibitor: 14.9; NS1 inh: inconclusive; CHX counter: -3.3; LmPK inh: -0.1%; Flu NS1 inh: 8.0

Results for COc1ccc(CC(=O)c2cc(OC)c(OC)cc2CC(=O)O)cc1OC ?
Giardia FBPA inh: 1.9%; Shiga inhibitor: 38.1; NS1 inh: 13.3%; CHX counter: -2.5; LmPK inh: 3.3%

Results for Cc1ccccc1-n1nc2c(c1NC(=O)/C=C\c1ccc3c(c1)OCO3)CSC2 ?
Giardia FBPA inh: 1.2%; Shiga inhibitor: -5.8; NS1 inh: 20.4%; CHX counter: -3.7; LmPK inh: -0.1%

Results for COc1ccc(S(=O)(=O)N2CCCCC2)cc1NS(=O)(=O)c1cc(Cl)ccc1Cl ?
Giardia FBPA inh: -4.7%; Shiga inhibitor: 4.8; NS1 inh: 22.4µM*; CHX counter: 5.0; LmPK inh: 0.6%; Flu NS1 inh: 48.7; PR8 titer: 8.5

Results for CC1C/C(=N\NC(=S)NCc2ccccc2)CC(C)(C)C1 (centres undefined) ?
Giardia FBPA inh: 22.6%; Shiga inhibitor: 13.6; NS1 inh: inconclusive; CHX counter: -1.5; LmPK inh: 11.1%; Flu NS1 inh: inconclusive

How did Cc1ccc(NC(=O)CCc2nnc3ccc(N4CCC(C)CC4)nn23)nc1 do in these assays?
Shiga inhibitor: 8.8; NS1 inh: 6.2%; CHX counter: 6.5; LmPK inh: 4.7%

How did CCOC(=O)c1cc(-c2ccccc2)nc2nc(N(CC)CC)sc12 do in these assays?
Giardia FBPA inh: -5.8%; Shiga inhibitor: 2.6; NS1 inh: 18.2%; CHX counter: -1.1; LmPK inh: 11.2%
